Assay outcomes as filed in PubChem.
The list is not random: actives were taken first. Their share in the collection is about 10%.
Sfp PPTase inh = inhibitors of Bacillus subtilis Sfp phosphopantetheinyl transferase; Potency, µM, for the others: largest response in the series, negative = inhibition, usual class: inhibitors; 3.5% of 310,000 active; Q9F4F7; AID 1490; Biochemical Sfp PPTase activity, qHTS;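 also: the enzyme is Sfp with the accession as filed and its product quenches rhodamine fluorescence; potency is read from the fitted curve at half-maximal effect; 0% = enzyme reaction without inhibitor and -100% = no enzyme wells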
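Compounds were incubated with enzyme (final 15 nM) for 15 min at room temperature before substrate addition started the reaction. Fluorescence at 525 nm excitation, 598 nm emission was recorded immediately and after 30 minutes.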
CCT chaperon mod = cytosolic chaperonin activity modulation; purified chaperonin ATPase assay, HTRF ADP detection, 30 min; activity change, % (no concentration beside the values), hits read low; 0.3% of 360,000 active; AID 651819; in the data active = activity change below about -30%
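Nucleotide hydrolysis assay: TRiC at 20–40 nM final (set by batch activity) with 10 uM ATP, 30 min at 37 °C, in presence of 76 uM compound. Detection by competitive ADP HTRF, 30 min ambient.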
PLK1 PBD inh = PLK1 (human) polo-box domain binding inhibition | 2.8% of 360,000 active | Potency, µM, inactives show max response, negative = inhibition, most hits filed as inhibitors | P53350 | Plk1 PBD binding of FITC phosphopeptide, fluorescence polarization; also: potency is read from the fitted curve at half-maximal effect; series mostly up to about 57 µM; nearly all actives have a fitted effect of over 65% in size
Target sequence (P53350 whole entry, looked up, the tested form may be a part): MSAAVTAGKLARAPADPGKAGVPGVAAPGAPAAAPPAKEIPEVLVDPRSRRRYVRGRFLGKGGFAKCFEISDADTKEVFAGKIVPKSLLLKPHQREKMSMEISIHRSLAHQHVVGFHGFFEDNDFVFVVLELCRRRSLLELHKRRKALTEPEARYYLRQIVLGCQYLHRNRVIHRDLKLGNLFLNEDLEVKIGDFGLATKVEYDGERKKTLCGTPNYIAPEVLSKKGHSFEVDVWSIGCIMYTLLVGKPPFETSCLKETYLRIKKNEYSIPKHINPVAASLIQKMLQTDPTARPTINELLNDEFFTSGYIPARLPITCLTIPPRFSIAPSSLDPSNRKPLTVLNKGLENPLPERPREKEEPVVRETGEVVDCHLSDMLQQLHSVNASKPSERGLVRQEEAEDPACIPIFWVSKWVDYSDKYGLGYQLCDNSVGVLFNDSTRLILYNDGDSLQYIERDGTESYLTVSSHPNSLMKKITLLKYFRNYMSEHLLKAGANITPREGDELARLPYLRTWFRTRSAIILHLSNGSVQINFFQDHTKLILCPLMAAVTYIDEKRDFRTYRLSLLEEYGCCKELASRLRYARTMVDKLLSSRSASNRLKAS
VDR inh = vitamin D3 receptor (human) inhibition; P11473; Potency, µM, without a hit: max response, negative = inhibition, usual class: inhibitors; AID 504847; 0.93% of 400,000 active; VDR-SRC2-3 peptide fluorescence polarization, 2 h; also: potency is read from the fitted curve at half-maximal effect
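Inhibition of the VDR/SRC2-3 peptide interaction is quantified by fluorescence polarization. Compounds (23 nl, pintool) incubate with the reagents for 2 hours at ambient room temperature.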
G9a block = G9a (human) methyltransferase inhibition. G9a H3K9 monomethylation, AlphaScreen, 2 h. Potency, µM (series often up to 102 µM), without a hit: top-dose activity, negative = inhibition, hits mostly inhibitors. 8.8% of 350,000 active. AID 504332; also: potency is read from the fitted curve at half-maximal effect; nearly all actives have a fitted effect of over 75% in size
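G9a (20 nM) preincubated 15 min RT with compounds, then 500 nM biotinylated H3K9 peptide and 20 uM SAM added; 2 h RT reaction. Monomethyl-H3K9 product detected by AlphaScreen with anti-H3K9me1 antibody, streptavidin donor and anti-rabbit IgG acceptor beads.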
MmCpn inh = M. maripaludis TRiC chaperonin inhibition | purified Mm-Cpn ATPase, ADP Transcreener TR-FRET | Potency, µM (highest dose often 76.9 µM), for inactives: at the highest dose activity, negative = inhibition, actives largely listed as inhibitors | 0.031% of 330,000 active | AID 504842; also: potency is read from the fitted curve at half-maximal effect; nearly all actives have a fitted effect of over 80% in size
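Measured: ADP formation by purified Mm-CPN. Conditions: 25 nM protein, 10 uM ATP, Tris pH 7.4 with Mg2+, K+ and DTT, 37°C for 30 min. Detection: Transcreener HTRF after 30 min at room temperature.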
* marks the source's active call; other numbers are inactive results; ? = inconclusive; nt = no result given; [ ] = dose if it differs, or a comment. Unless noted, calls follow the shape of the dose curve; as a rule, active = well fitted curve in the direction sought with a large enough effect; inconclusive = small, poorly fitted or top-dose-only effect, or another doubt; inactive = no such curve, though single readings can be large; an effect the other way counts as inactive or inconclusive. Unless noted, % is scaled to controls: 0 for no effect and ±100 for the full control effect.

SMILES | Sfp PPTase inh | CCT chaperon mod | PLK1 PBD inh | VDR inh | G9a block | MmCpn inh
CCOC(=O)c1c(NC(=S)N2CCCCC2)sc2c1CCN(C(=O)OCC)C2 | ? | 2 | -18% | -29% | ? | -5%
O=C(COCc1cc(-c2ccc3c(c2)OCO3)on1)Nc1cccc(O)c1 | nt | nt | nt | 11% | 8%[59 µM] | nt
C=CCn1c(=S)[nH]c2scc(-c3cccs3)c2c1=O | 11% | 1 | -11% | -7% | -4%[59 µM] | 50µM*
COc1ccc(O)c(C(=O)c2cnn(-c3ccccc3)c2)c1 | -1% | 0 | -8% | -6% | 4.5µM* | 0%
Cc1cc2c(cc1Cl)C(c1ccccc1C)CC(=O)O2 (stereo unspecified) | -8% | nt | nt | -12% | 86% | nt
COc1cc(-c2nc(=S)[nH][nH]2)cc(OC)c1OC | 50µM* | 1 | -16% | 50µM* | 0.56µM* | -6%
O=C(c1ccc2nc(Cc3ccccc3F)oc2c1)N1CC[C@H](O)C1 | 13% | 0 | 24µM* | ? | -5% | -1%
Cc1cccc(OCC(=O)Nc2ccc(-c3nc4cc(C)ccc4o3)c(O)c2)c1 | nt | nt | nt | -4% | 32%[59 µM] | nt
CC(=O)C1=C(O)C(=O)N(c2ccc(Br)cc2)C1c1ccccc1[N+](=O)[O-] (stereo unspecified) | ? | -5 | ? | -18% | 40µM* | 1%
Cc1cc(-n2c(SCC(=O)NCc3ccccc3)nc3ccsc3c2=O)ccc1Cl | nt | nt | nt | -10% | 3%[59 µM] | nt
O=C1C=CC(O)(c2cc(=O)c3c(O)cc(O)cc3o2)C=C1 | ? | 1 | -22% | 32µM* | 45µM* | -1%
COc1cc(-c2nc(SCC(=O)Nc3ccc4c(c3)OCO4)c(-c3ccccc3)[nH]2)cc(OC)c1OC | nt | nt | nt | 30% | 11µM* | nt
COc1ccc2oc(=O)cc(CN3CCN(c4ccccc4OC)CC3)c2c1 | nt | nt | nt | 3% | -26%[59 µM] | nt
Cc1cc(=O)oc2cc(OCC(=O)NCCc3nc4ccccc4[nH]3)ccc12 | -19% | -1 | -8% | -9% | 50µM* | 0%
Cc1c(C(=O)NC(C)CCc2ccccc2)cccc1[N+](=O)[O-] (stereo unspecified) | 4% | 1 | 12µM* | -5% | 48%[12.7 µM] | 2%
COc1cccc(NC(=O)NNS(=O)(=O)c2ccc(OC)cc2OC)c1 | 10% | 0 | -1% | 7% | 36% | 1%
O=S(=O)(c1ccc(Cl)cc1)c1nc(-c2ccco2)oc1SCc1ccc(F)cc1 | nt | nt | nt | -8% | ? | nt
CC1=C(c2ccc(NN=C(C#N)C#N)cc2)NNC(=O)C1 | -3% | nt | nt | 20µM* | ? | nt
O=C(O)C(Cc1ccccc1)N1C(=O)/C(=C/C=C/c2ccco2)SC1=S (stereo unspecified) | 40µM* | 1 | 2.7µM* | 53% | nt | -3%
c1cncc(-c2csc(-c3cccnc3)n2)c1 | 12% | 2 | 6% | 1% | -10% | -1%
CC(C)c1ccc(CNCCSc2nnnn2-c2ccccc2)cc1 | nt | nt | nt | 4% | -5%[59 µM] | nt
CCN(CC)S(=O)(=O)c1ccc(NC(=O)NCc2noc3ccc(C)cc23)cc1 | nt | nt | nt | 0% | 3%[59 µM] | nt
O=[N+]([O-])c1ccc(C[n+]2cccc3ccccc32)cc1 | -3% | -1 | 5% | -13% | 14µM* | 1%
CC(=O)Nc1ccc(S(=O)(=O)Nc2cc(S(=O)(=O)N3CCCCC3)ccc2O)cc1 | nt | -2 | -10% | -14% | 28µM* | 1%
COCCN(C(=O)CCc1ccc(OC)cc1)c1nnc(-c2ccncc2)s1 | -27% | -2 | -4% | -15% | ? | 2%
Cc1ccc(CC2SC(N)=NC2=O)cc1 (stereo unspecified) | -9% | -1 | -5% | -30% | 16% | 3%
CCOC(=O)/C(C#N)=C/c1cn(CCC(=O)O)nc1-c1ccc(Cl)cc1 | 25% | -2 | -8% | -18% | -8% | 3%
COc1ccc(/C(N)=N/O)cc1O | 15% | -30* | -8% | -17% | 8% | 0%
